Most compounds without a hit are left out; they make up all but 0.93% or so of the library.
CIT2 TOR yeast: yeast TOR pathway CIT2-GFP modulation; S. cerevisiae CIT2-GFP strain, flow cytometry, 3 h; 100 means same as DMSO wells; GFP response vs DMSO, % at 10 µM; actives 0.065% (n = 320,000); AID 2029;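 active = GFP response relative to DMSO above a set limit, near the screen mean plus 3 SD, cut at about 150% in these data; inconclusive = Fewer than 70 cells measured for a yeast strain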;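 also: ratio of well median GFP fluorescence to mean of DMSO wells on the plate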
MEP2 TOR yeast: yeast TOR pathway MEP2-GFP modulation | S. cerevisiae MEP2-GFP strain, flow cytometry GFP, 3 h; 100% = DMSO control level | GFP response vs DMSO, % at 10 µM | actives 0.51% (n = 330,000) | AID 2016;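 active = GFP response versus DMSO above a set limit, roughly screen mean plus 3 SD, cut at about 180% in these data; inconclusive = fewer than 70 cells counted for a yeast strain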;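 also: median GFP fluorescence of the barcode-gated MEP2-GFP cells per well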
LAP4-GFP MLPCN: yeast TOR pathway LAP4-GFP modulation. S. cerevisiae LAP4-GFP multiplex, flow cytometry GFP, 3 h; median GFP as percent of DMSO wells. GFP response vs DMSO, % at 10 µM. actives 0.34% (n = 320,000);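 active = GFP response vs DMSO above a set limit, about the screen mean plus 3 SD, cut at about 150% in these data; inconclusive = under 70 cell events counted for the yeast strain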
AGP1-GFP MLPCN: yeast TOR pathway AGP1-GFP modulation; S. cerevisiae AGP1-GFP multiplex flow cytometry, 3 h; GFP as percent of DMSO wells; GFP response vs DMSO, % at 10 µM; actives 0.02% (n = 320,000); AID 2066;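 active = GFP response relative to DMSO above a set limit, near screen average plus 3 SD, cut at about 150% in these data; inconclusive = fewer than 70 cells counted for the yeast strain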;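 also: median GFP channel fluorescence of the gated AGP1 strain per well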
RPL19A TOR yeast: yeast TOR pathway RPL19A-GFP modulation | S. cerevisiae RPL19A-GFP strain, flow cytometry, 3 h; active compounds read low | percent response vs DMSO, % at 10 µM | actives 0.3% (n = 330,000);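 active = percent response vs DMSO below 50%; inconclusive = fewer than 70 events counted for the yeast strain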;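 also: median channel GFP fluorescence of the barcoded RPL19A-GFP strain; ratio of sample median GFP to plate DMSO average so 100% = DMSO; lower means less RPL19A-GFP as with rapamycin TOR inhibition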
Starred values were filed as active, the others as inactive; [ ] = remark or other dose.

`N=c1c(C(=O)NCc2ccccc2)cc2c(=O)n3ccccc3nc2n1CCCN1CCOCC1` gave CIT2 TOR yeast inconclusive, MEP2 TOR yeast 231.2*[may fluoresce violet], LAP4-GFP MLPCN 73.4, AGP1-GFP MLPCN inconclusive and RPL19A TOR yeast 14.5*[may fluoresce violet].
Screening Cn1c(C(=O)O)cc2c(=O)n3ccccc3nc21 returned CIT2 TOR yeast 120.3, MEP2 TOR yeast 208.9*, LAP4-GFP MLPCN 89.3, AGP1-GFP MLPCN 101.0 and RPL19A TOR yeast 48.9*.
For CCN(C[C@H]1N[C@@](CC)(C(=O)OC)[C@H]2C(=O)N(Cc3ccccc3)C(=O)[C@@H]12)S(=O)(=O)c1ccc(F)cc1 the results were CIT2 TOR yeast 99.8, MEP2 TOR yeast 105.9, LAP4-GFP MLPCN 98.2, AGP1-GFP MLPCN 104.2 and RPL19A TOR yeast 106.1.
For Cn1c(C(=O)NCCN2CCOCC2)cc2c(=O)n3ccccc3nc21 the results were CIT2 TOR yeast inconclusive, MEP2 TOR yeast 263.0*[may fluoresce violet], LAP4-GFP MLPCN 68.1, AGP1-GFP MLPCN inconclusive and RPL19A TOR yeast 45.9*[may fluoresce violet].
`O=C(COc1coc(CN2CCc3ccccc3C2)cc1=O)N1CCOCC1` gave CIT2 TOR yeast 101.5, MEP2 TOR yeast 107.2, LAP4-GFP MLPCN 103.3, AGP1-GFP MLPCN 107.1 and RPL19A TOR yeast 100.0.
`Cc1sc2ncnc(N/N=C/c3cccc(O)c3)c2c1C` gave CIT2 TOR yeast 97.0, MEP2 TOR yeast 99.5, LAP4-GFP MLPCN 95.7, AGP1-GFP MLPCN 95.0 and RPL19A TOR yeast 97.0.
For COc1ccc(Nc2cc(C(=O)NCCCN3CCN(C)CC3)c3ccccc3n2)c(OC)c1 the results were CIT2 TOR yeast inconclusive, MEP2 TOR yeast 772.4*[may fluoresce violet], LAP4-GFP MLPCN 103.9, AGP1-GFP MLPCN inconclusive and RPL19A TOR yeast 44.1*[may fluoresce violet].
Screening N=c1c(C(=O)NCCc2ccccc2)cc2c(=O)n3ccccc3nc2n1CCCN1CCOCC1 returned CIT2 TOR yeast inconclusive, MEP2 TOR yeast 443.7*[may fluoresce violet], LAP4-GFP MLPCN 89.7, AGP1-GFP MLPCN inconclusive and RPL19A TOR yeast 44.7*[may fluoresce violet].
For N=c1c(C(=O)NCCN2CCOCC2)cc2c(=O)n3ccccc3nc2n1CCc1ccccc1 the results were CIT2 TOR yeast inconclusive, MEP2 TOR yeast 251.2*[may fluoresce violet], LAP4-GFP MLPCN 76.8, AGP1-GFP MLPCN inconclusive and RPL19A TOR yeast 13.6*[may fluoresce violet].
Screening CN1CCN(c2ccc(S(=O)(=O)N3CCCCC3)cn2)CC1 returned CIT2 TOR yeast inconclusive, MEP2 TOR yeast 207.8*[may fluoresce violet], LAP4-GFP MLPCN 86.8 and RPL19A TOR yeast 55.8.
COc1ccc(N(CC(=O)N2CCC(C(N)=O)CC2)S(=O)(=O)c2ccccc2)cc1 was read as CIT2 TOR yeast inconclusive, MEP2 TOR yeast 374.5*[may fluoresce violet], LAP4-GFP MLPCN 74.1, AGP1-GFP MLPCN inconclusive and RPL19A TOR yeast 42.0*[may fluoresce violet].
For Cc1nc2ccccc2n2c(O)c(CC(=O)O)cc12 the results were CIT2 TOR yeast 98.5, MEP2 TOR yeast 196.4*, LAP4-GFP MLPCN 97.4, AGP1-GFP MLPCN 67.4 and RPL19A TOR yeast 66.4.
`CC(C(=O)O)N1C(=O)C2C3CC(C2C1=O)C1C(c2ccccc2)c2sc(=O)[nH]c2SC31` (centres undefined) gave CIT2 TOR yeast 101.1, MEP2 TOR yeast 113.4, LAP4-GFP MLPCN 88.2, AGP1-GFP MLPCN 90.7 and RPL19A TOR yeast 92.8.
`COc1ccc(CN2CCNC(=O)C2CC(=O)N(C)Cc2nccn2C)cc1OC` (centres undefined) gave CIT2 TOR yeast 94.7, MEP2 TOR yeast 96.3, LAP4-GFP MLPCN 89.2, AGP1-GFP MLPCN 96.7 and RPL19A TOR yeast 95.9.
`CCc1cccc(C)c1NC(=O)CC1Oc2ccc(C)cc2NC1=O` (centres undefined) gave CIT2 TOR yeast 153.3*, MEP2 TOR yeast 202.8*, LAP4-GFP MLPCN 134.5, AGP1-GFP MLPCN 98.9 and RPL19A TOR yeast 110.1.
Screening COCCCNc1nc(N)c([N+](=O)[O-])c(Nc2cc(OC)ccc2OC)n1 returned CIT2 TOR yeast 98.0, MEP2 TOR yeast 95.8, LAP4-GFP MLPCN 111.2, AGP1-GFP MLPCN 105.5 and RPL19A TOR yeast 100.7.
`CCOc1ccc(CC(=O)N2N=C(C)CC2(O)C(F)(F)F)cc1` (centres undefined) gave CIT2 TOR yeast 98.5, MEP2 TOR yeast 97.9, LAP4-GFP MLPCN 93.4, AGP1-GFP MLPCN 94.0 and RPL19A TOR yeast 102.5.
`Cc1ccc(N(C)S(=O)(=O)c2ccc3c(c2)NC(=O)C(C)S3)cc1` (centres undefined) gave CIT2 TOR yeast 104.7, MEP2 TOR yeast 102.3, LAP4-GFP MLPCN 94.6, AGP1-GFP MLPCN 99.0 and RPL19A TOR yeast 99.8.
For CC1CC(NC(=O)c2cc3c(=O)n4ccccc4nc3n2C)CC(C)(C)C1 (centres undefined) the results were CIT2 TOR yeast inconclusive, MEP2 TOR yeast 130.3, LAP4-GFP MLPCN 78.8, AGP1-GFP MLPCN inconclusive and RPL19A TOR yeast 26.1*[may fluoresce violet].
For O=C(COc1cccc(NC(=O)c2cccc([N+](=O)[O-])c2)c1)c1ccc(Br)cc1 the results were CIT2 TOR yeast inconclusive, MEP2 TOR yeast 258.9*[may fluoresce violet], LAP4-GFP MLPCN 59.3, AGP1-GFP MLPCN inconclusive and RPL19A TOR yeast 60.9.
For CC(O)c1nc2ccccc2n1CC(=O)N1CCN(c2ccccc2)CC1 (centres undefined) the results were CIT2 TOR yeast 95.3, MEP2 TOR yeast 96.9, LAP4-GFP MLPCN 88.5, AGP1-GFP MLPCN 90.4 and RPL19A TOR yeast 97.4.
Screening CCOC(=O)N1CCN(C(=O)CN(c2ccc(Oc3ccccc3)cc2)S(C)(=O)=O)CC1 returned CIT2 TOR yeast 95.6, MEP2 TOR yeast 95.4, LAP4-GFP MLPCN 94.3, AGP1-GFP MLPCN 91.3 and RPL19A TOR yeast 94.7.
For COc1ccc(Cn2c(SCC#N)nc3ccc(N4CCOCC4)cc3c2=O)cc1 the results were CIT2 TOR yeast 115.2, MEP2 TOR yeast 109.8, LAP4-GFP MLPCN 110.7, AGP1-GFP MLPCN 111.0 and RPL19A TOR yeast 118.5.
For Cc1ccccc1N1CCN(c2ccc(NC(=O)C3CCCCC3C(=O)O)cc2)CC1 (centres undefined) the results were CIT2 TOR yeast 96.0, MEP2 TOR yeast 91.1, LAP4-GFP MLPCN 91.5, AGP1-GFP MLPCN 96.7 and RPL19A TOR yeast 98.1.
For CC(C)N1CCc2c(sc(NC(=S)NC(=O)c3ccccc3)c2C#N)C1 the results were CIT2 TOR yeast 116.8, MEP2 TOR yeast 121.8, LAP4-GFP MLPCN 98.7, AGP1-GFP MLPCN 100.8 and RPL19A TOR yeast 104.3.
Screening Cc1ccc2nc3c(cc(C(=O)NCCCn4ccnc4)n3C)c(=O)n2c1 returned MEP2 TOR yeast 371.0*[may fluoresce violet], LAP4-GFP MLPCN 86.1, AGP1-GFP MLPCN 78.2 and RPL19A TOR yeast 39.4*[may fluoresce violet].
`O=C(Nc1nc(-c2ccc(S(=O)(=O)N3CCCCCC3)cc2)cs1)c1cccs1` gave CIT2 TOR yeast inconclusive, MEP2 TOR yeast 212.1*[may fluoresce violet], LAP4-GFP MLPCN 89.3, AGP1-GFP MLPCN 21.5 and RPL19A TOR yeast 71.4.
Screening Cc1nc2ccccc2n1CCC(=O)O returned CIT2 TOR yeast 104.1, MEP2 TOR yeast 109.7, LAP4-GFP MLPCN 96.8, AGP1-GFP MLPCN 103.0 and RPL19A TOR yeast 99.4.
COc1ccc(Br)cc1/C=N/NC(=O)Cn1nnnc1N was read as CIT2 TOR yeast 83.7, MEP2 TOR yeast 122.0, LAP4-GFP MLPCN 335.9*, AGP1-GFP MLPCN 46.2 and RPL19A TOR yeast 85.2.
For COc1ccc(NC(=O)c2ccccc2NC(=O)c2ccccc2)cc1 the results were CIT2 TOR yeast 139.8, MEP2 TOR yeast 190.3*, LAP4-GFP MLPCN 132.2, AGP1-GFP MLPCN 94.2 and RPL19A TOR yeast 106.7.
